# Measured values from PubChem BioAssay (NCATS).
# Inconclusive results are not listed. A call without a number means that no potency is given here. Active and inactive are the calls of the source. Calls follow the shape of the dose curve; as a rule, active = well fitted inhibition curve with a large enough effect; inconclusive = small, poorly fitted or top-dose-only effect; inactive = no such curve, though single readings can be large or run the other way.
# Molecular target: Retinaldehyde dehydrogenase 3 (Homo sapiens) (UniProt P47895)
# Assay: qHTS for Inhibitors of the Aldehyde Dehydrogenase Family (ALDH1A3) Primary screen (AID 2061315)
# Conditions: ALDH inhibition qHTS; series mostly up to 56 µM
row,Compound,Potency
1,CCOC(=O)C1CCN(C(=O)C(C)(C)NC(=O)Nc2ccc(Cl)cc2Cl)CC1,inactive
2,O=C(Nc1ccc(N2CCOCC2)c(C(F)(F)F)c1)Nc1nnc(-c2ccncc2)s1,inactive
3,O=C(NCCc1nc2ccccc2n1CCOc1ccc(C(F)(F)F)cc1)C1CCCCC1,inactive
4,CC(C)c1cccc2c(-c3ccccc3)cc(-c3ccc(-c4ccc(C(=O)O)cc4)[nH]3)nc12,inactive
5,COc1ccc2nc(-c3ccc(Cl)cc3)sc2c1,inactive
6,O=C(Nc1ccc(Cl)c(Cl)c1)Nc1ncc(-c2ccncc2)s1,inactive
7,CCC(=O)NC(c1ccc(C)cc1)c1cc([N+](=O)[O-])c2cccnc2c1O (stereo not given),inactive
8,COc1cccc(Nc2nn3c(=O)c4ccccc4nc3s2)c1,inactive
9,O=C(O)c1ccc(-c2nn3c(=O)cc(N4CCNCC4)nc3s2)cc1,inactive
10,CCOC(=O)/C=C/c1cc(F)c(S(=O)(=O)N2CCN(S(=O)(=O)c3ccc4c(c3)OCCO4)CC2)cc1F,inactive
11,COc1cccc(C2c3c(ncn(-c4ccccc4C)c3=N)Oc3ccc4ccccc4c32)c1 (stereo not given),inactive
12,COC(=O)C1CCN(C(=O)c2ccc3c(c2)ncn3-c2cccc(C)c2)CC1,inactive
13,O=[S+]([O-])(c1ccc(-c2ccccc2)cc1)N1CCN([S+](=O)([O-])c2ccc3c(c2)OCCO3)CC1,inactive
14,N=c1c2c(ccn1CCCc1ccccc1)Oc1ccc3ccccc3c1C2c1ccccc1 (stereo not given),inactive
15,Cc1ccnc(NC(=S)N2CCN(c3cc(C(F)(F)F)cc(C(F)(F)F)c3)CC2)c1,inactive
16,CCCn1c(C)nc2c(NCc3ccccc3)nc(C)nc21,inactive
17,C=CCNc1oc(-c2cccc(Br)c2)nc1C#N,inactive
18,Cc1ccc(NS(=O)(=O)c2cc3c(cc2F)NC(=O)CC3)cc1Cl,inactive
19,O=[S+]([O-])(NC[C@H]1CCC[C@H](CN[S+](=O)([O-])c2c(F)cccc2F)C1)c1ccc2c(c1)OCCO2,inactive
20,c1ccc(CN(Cc2ccccc2)Cc2nnc(-c3cc4ccccc4[nH]3)o2)cc1,inactive

row,Compound,Potency
1,Cc1cc(NCc2ccc(NC(=O)Cc3ccc(Cl)c(Cl)c3)cc2)no1,inactive
2,COc1ccc(C2Nc3ccccc3C(=O)N2Cc2cccc(OC)c2OC)cc1COc1c(C)cc(NC(C)=O)cc1C (stereo not given),inactive
3,c1c[nH]c(CNc2ncnc3ccc(-c4ccoc4)cc23)n1,inactive
4,c1ccc(-n2cc(-c3nnc4n3CCCCC4)c3ccccc32)cc1,inactive
5,CCCCC1CCC(C(=O)Nc2ccc(S(=O)(=O)Nc3nccs3)cc2)CC1 (stereo not given),inactive
6,O=C(Cc1nnc(CNC(=O)c2ccccc2)s1)Nc1ccc(C(F)(F)F)cc1Cl,inactive
7,COc1cc(O)c(C(CC(=O)N2CCCC(C)(C)C2)c2ccc3c(c2)OCO3)c(OC)c1 (stereo not given),inactive
8,O=C(NCCc1ccc(OCC(F)(F)F)c(OCC(F)(F)F)c1)c1cc2sccc2n1Cc1ccccc1,inactive
9,CNc1oc(-c2cccc3c2OC(F)(F)O3)nc1C#N,inactive
10,Cc1cnc(-c2ccccc2C2COC2)nc1NCC1CCN(c2cccnc2)CC1,inactive
11,O=[S+]([O-])(c1c(F)cccc1F)N1CCN([S+](=O)([O-])c2c(F)c(F)c(F)c(F)c2F)CC1,inactive
12,Cc1c(P(=S)(c2ccccc2)c2ccccc2)c2ccccc2n1CCCc1ccccc1,inactive
13,Cc1nnc(-c2ccccc2[N+](=O)[O-])n1CCCn1ccnc1,inactive
14,Cc1cc(C=CC#N)cc(C)c1Nc1nc(Nc2ccc3c(c2)OCO3)c2[nH]cnc2n1,inactive
15,O=C1CCCC2=C1C(c1[nH]ncc1Br)N=C(Nc1nc3ccccc3o1)N2 (stereo not given),inactive
16,Cn1nnnc1Sc1ncnc2scc(-c3ccc(C(=O)OC(C)(C)C)cc3)c12,inactive
17,Cc1ccccc1-c1nnc(NC(=O)Nc2ccc3ccccc3c2)s1,inactive
18,CCCn1c(-c2ccc(F)cc2)nc2c(NCC3CCCN3CC)nc(C)nc21 (stereo not given),inactive
19,CCn1c(-c2nonc2N)nc2c(C#CC(C)(C)O)ncc(OCC3CCCNC3)c21 (stereo not given),inactive
20,CC1(C)C=Cc2c(ccc3c2N=C2C(C)(C)[C@@H]4C[C@]56CCCN5C(=O)[C@@]4(C[C@]23O)NC6=O)O1,inactive
